In the library only some 19% were active in any assay of this set; here they are far more common.
IL1B secr inh: inflammasome signaling inhibition, IL-1 beta readout | activity change, % at 57.5 µM | THP-1 LPS/ATP IL-1B secretion, AlphaLISA, 16 h; hits give low values | hit rate 4.7% among 360,000; in the data active means activity change below about -50%; inconclusive means mostly about -30% to -49%
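Secreted IL-1B measured by AlphaLISA bead assay after 16 h compound exposure of THP-1 cells; compounds (final up to 57.5 uM) added 1 h before LPS (250 ng/mL) and ATP (1.25 mM) stimulation; lower signal means less secretion.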
HT1080NT lethal: kills 2HG-producing HT-1080-NT fibrosarcoma cells. HT-1080-NT fibrosarcoma viability, CellTiter-Glo ATP luminescence, 48 h. Potency, µM (titrated, usually from 46.1 µM), hits mostly cytotoxic. hit rate 1.6% among 360,000;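 further: NT is the 2HG producing partner of a matched IDH1 knockdown line; nearly all actives have a fitted effect of over 55% in size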
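A 48-hour cytotoxicity screen used HT-1080-NT cells plated 2 hours before compound delivery. ATP-based CellTiter-Glo luminescence measured viability, normalized to DMSO and no-cell controls.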
HT1080 IDH1KD tx: toxicity to HT-1080 IDH1 knockdown cells (counter line) | hit rate 2% among 360,000 | Potency, µM (top dose mostly 46.1 µM), most hits filed as cytotoxic | HT-1080 IDH1 knockdown viability, ATP luminescence, 48 h
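IDH1KD HT-1080 cells, 750/well, RPMI + 5% FBS; compound pinned after 2 h settling; 48 h, 37 °C; CellTiter-Glo luminescence; % activity normalised to DMSO and no-cell wells; curves fitted, classed by r2 and efficacy.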
TDP1 cell noCPT: qHTS for Inhibitors of human tyrosyl-DNA phosphodiesterase 1 (TDP1): qHTS in cells in absence of CPT; DT40 Tdp1-/- hTDP1 cells, no CPT, ATP luminescence, 48 h; Potency, µM (titrated, usually from 46.2 µM), actives largely listed as inhibitors; hit rate 15% among 420,000; AID 686978, 2013; further: nearly all actives have a fitted effect of over 55% in size
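Seeded 400 DT40-hTDP1 cells/well (vehicle DMSO, no 20 nM CPT); pinned compounds; ≥48 hr at 37 °C; CellTiter-Glo luminescence as viability measure.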
DT40 TDP1 CPT: DT40-hTDP1 cell growth loss with CPT; chicken DT40 Tdp1-/-;hTDP1 cells + 20 nM CPT, ATP luminescence, 48 h; hit rate 12% among 420,000; Potency, µM (top dose mostly 46.2 µM), usual class: inhibitors; AID 686979; further: nearly all actives have a fitted effect of over 55% in size
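Cell growth measured by CellTiter-Glo luminescence after a minimum 48 h, 37 C compound exposure with 20 nM CPT in Tdp1-knockout DT40 cells stably expressing hTDP1, seeded 400/well; qHTS titration format.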
Numbers stand for hits; [ ] = another dose, or the depositor's remark. Unless noted, the call rests on the fitted dose curve; in most records, active means well fitted curve in the direction sought with a large enough effect; inconclusive means small, poorly fitted or top-dose-only effect, or another doubt; inactive means no such curve, though single readings can be large; an effect the other way counts as inactive or inconclusive.

`O=C(c1cc(COc2ccc(F)cc2Cl)on1)N1CCCC(c2ccccc2)C1` (configuration not stated) gave IL1B secr inh -63.8, HT1080NT lethal inactive, HT1080 IDH1KD tx inconclusive, TDP1 cell noCPT inconclusive and DT40 TDP1 CPT inconclusive.
For Cc1ccnc(N2CCCC(C(=O)Nc3ccc(C)c(C)c3)C2)n1 (configuration not stated) the results were IL1B secr inh inactive, HT1080NT lethal inactive, HT1080 IDH1KD tx inactive, TDP1 cell noCPT inconclusive and DT40 TDP1 CPT 9.2µM.
For CCOc1ccc(-c2cnc(NCc3cccc4ccccc34)n2CCOC)cc1 the results were IL1B secr inh -95, HT1080NT lethal inconclusive, HT1080 IDH1KD tx inconclusive, TDP1 cell noCPT 4.6µM and DT40 TDP1 CPT inconclusive.
Screening Cc1nn(C)c(C)c1NC(=O)c1ccc(S(=O)(=O)N(C)C)cc1 returned IL1B secr inh inactive, HT1080NT lethal inactive, HT1080 IDH1KD tx inactive, TDP1 cell noCPT inactive and DT40 TDP1 CPT inactive.
For CCc1nc(-c2cc(S(=O)(=O)N3CCN(c4ccccc4OC)CC3)ccc2OC)no1 the results were TDP1 cell noCPT inconclusive and DT40 TDP1 CPT inactive.
`COc1ccc(-n2c(C)c(C(C)=O)c3cc(O)ccc32)cc1` gave IL1B secr inh inactive, HT1080NT lethal inactive and HT1080 IDH1KD tx inactive.
For Cc1nnnn1/C(=C\c1ccccc1)C(=O)OCC(=O)NC(C)(C)C the results were IL1B secr inh inactive, HT1080NT lethal inactive, HT1080 IDH1KD tx inconclusive, TDP1 cell noCPT 10µM and DT40 TDP1 CPT 16µM.
For O=C(OCC(=O)N1CCCCC1)c1cc(S(=O)(=O)N2CCOCC2)c(Cl)cc1Cl the results were IL1B secr inh -59, HT1080NT lethal inactive, HT1080 IDH1KD tx inactive, TDP1 cell noCPT inactive and DT40 TDP1 CPT inactive.
`CCn1c(C)nc2cc(C(=O)N/N=C/c3cccc(OC)c3O)ccc21` gave IL1B secr inh inactive, HT1080NT lethal inactive, HT1080 IDH1KD tx inconclusive, TDP1 cell noCPT inconclusive and DT40 TDP1 CPT inconclusive.
COc1ccc2c(c1)OC(C)CN(CCNC(=O)c1csc(-c3cccs3)n1)C2 (configuration not stated) was read as TDP1 cell noCPT inactive and DT40 TDP1 CPT inactive[9.04 µM].
For CC(C)(C)c1csc(NNC(=O)c2ccc(Br)cc2)n1 the results were IL1B secr inh inactive, HT1080NT lethal inconclusive, HT1080 IDH1KD tx 9.2µM, TDP1 cell noCPT inconclusive and DT40 TDP1 CPT inconclusive.
For CCc1ccc(C(=O)c2cnc3ccc(C)cc3c2S(=O)(=O)c2ccc(OC)cc2)cc1 the results were TDP1 cell noCPT 18µM and DT40 TDP1 CPT 23µM.
`COc1cc(CN2CCC(C(=O)NC(c3ccc(F)cc3)c3ncccc3C)CC2)cc(OC)c1` (configuration not stated) gave IL1B secr inh inactive, HT1080NT lethal inactive, HT1080 IDH1KD tx inactive, TDP1 cell noCPT inconclusive and DT40 TDP1 CPT 23.1µM.
For S=C(NNC(=S)Nc1ccc(Cl)cc1)NNc1ccccc1 the results were IL1B secr inh inactive, HT1080NT lethal inactive, HT1080 IDH1KD tx inactive, TDP1 cell noCPT 16µM and DT40 TDP1 CPT 15µM.
Screening Cc1cccc(N=Nc2ccc(O)c3ncccc23)c1 returned IL1B secr inh inactive, HT1080NT lethal inconclusive, HT1080 IDH1KD tx 7.3µM, TDP1 cell noCPT 6.5µM and DT40 TDP1 CPT 7.3µM.
Screening CCc1ccc2c(c1)NC(=O)C2(C)Cc1ccc(C(F)(F)F)o1 (configuration not stated) returned IL1B secr inh inactive, HT1080NT lethal inactive, HT1080 IDH1KD tx inconclusive, TDP1 cell noCPT inconclusive and DT40 TDP1 CPT 23.1µM.
CC1CC(C)(C)NC(=S)N1CCCC(=O)Nc1ccc(Br)cc1 (configuration not stated) was read as IL1B secr inh -78, HT1080NT lethal inactive, HT1080 IDH1KD tx inconclusive, TDP1 cell noCPT inconclusive and DT40 TDP1 CPT inconclusive.
`Cc1oc(-c2cccc(Cl)c2)nc1CN1CCC(C(=O)NCCCN2CCN(c3ccccc3F)CC2)CC1` gave TDP1 cell noCPT 3.7µM and DT40 TDP1 CPT 2.9µM.
For COc1ccc(OC)c(NC(=O)c2nc(SCc3ccc(F)cc3)ncc2Cl)c1 the results were TDP1 cell noCPT inactive and DT40 TDP1 CPT inactive.
Screening COc1cc(O)c(C(CC(=O)N2CCCC(C)C2)c2cc(OC)c(OC)c(OC)c2)c(OC)c1 (configuration not stated) returned IL1B secr inh inactive, HT1080NT lethal inactive, HT1080 IDH1KD tx inactive, TDP1 cell noCPT inactive and DT40 TDP1 CPT inactive.
Screening CCN(CC)C(=O)CC(c1ccc2c(c1)OCO2)c1c(O)cc(OC)cc1OC (configuration not stated) returned IL1B secr inh inactive, HT1080NT lethal inactive, HT1080 IDH1KD tx inactive, TDP1 cell noCPT inactive and DT40 TDP1 CPT inconclusive.
Screening Cc1ccc(-c2nc3ccccn3c2NCc2ccc3c(c2)OCO3)cc1 returned IL1B secr inh inconclusive, HT1080NT lethal inconclusive, HT1080 IDH1KD tx inconclusive, TDP1 cell noCPT inconclusive and DT40 TDP1 CPT 21µM.
CCOc1ccccc1CNC(=O)c1ccc2c(c1)N(CC)CCS2 was read as IL1B secr inh inactive, HT1080NT lethal inactive, HT1080 IDH1KD tx inactive, TDP1 cell noCPT 9.2µM and DT40 TDP1 CPT 15µM.
CCC(=O)[C@@H](C)[C@@H](OC(C)=O)[C@H](C)C[C@@H](C)[C@H]1OC(=O)C[C@@]2(O)CC=C(C)C(O2)C(C)=CCCC[C@H](O[C@H]2C[C@@H](OC(N)=O)[C@H](OC(C)=O)[C@@H](C)O2)C=C[C@H](C)C[C@H]1C was read as IL1B secr inh inactive, HT1080NT lethal inactive, HT1080 IDH1KD tx inactive, TDP1 cell noCPT 2.9µM and DT40 TDP1 CPT inconclusive.
Screening CN1/C(=C\C(=O)CSc2nncn2C)C(C)(C)c2ccccc21 returned IL1B secr inh inactive, HT1080NT lethal inactive, HT1080 IDH1KD tx inactive, TDP1 cell noCPT inactive and DT40 TDP1 CPT inactive.
For Cc1ccccc1NC(=O)c1cc2c(C)nc3ccccc3c2o1 the results were IL1B secr inh inactive, HT1080NT lethal inactive, HT1080 IDH1KD tx inactive, TDP1 cell noCPT 23µM and DT40 TDP1 CPT inconclusive.
`COc1ccc(CC(=O)NNC(=O)c2cccnc2)cc1OC` gave IL1B secr inh inactive, HT1080NT lethal inactive, HT1080 IDH1KD tx inactive, TDP1 cell noCPT inactive and DT40 TDP1 CPT inactive.
For CC(NC(=O)c1ccco1)C(=O)N1CC=C(c2ccccc2)CC1 (configuration not stated) the results were IL1B secr inh inactive, HT1080NT lethal inactive, HT1080 IDH1KD tx inactive, TDP1 cell noCPT inactive and DT40 TDP1 CPT inconclusive.
`CCOC(=O)Cc1csc(NC(=O)CN2CCOCC2)n1` gave IL1B secr inh inactive, HT1080NT lethal inactive, HT1080 IDH1KD tx inactive, TDP1 cell noCPT inactive and DT40 TDP1 CPT inactive.
For CCN1CCN(c2ccc(NC(=O)c3ccc(Cl)c(S(=O)(=O)N4CCCC4)c3)cc2)CC1 the results were IL1B secr inh inactive, HT1080NT lethal inconclusive, HT1080 IDH1KD tx inconclusive, TDP1 cell noCPT inconclusive and DT40 TDP1 CPT inconclusive.
CC1(C)NS(=O)(=O)Oc2ccccc21 was read as IL1B secr inh inactive, HT1080NT lethal inactive, HT1080 IDH1KD tx inactive, TDP1 cell noCPT inactive and DT40 TDP1 CPT inactive.
For CCc1noc(C)c1C(=O)N1CC(C)SC1=Nc1ccc(Cl)cc1 (configuration not stated) the results were IL1B secr inh inactive, HT1080NT lethal inactive, HT1080 IDH1KD tx inactive, TDP1 cell noCPT inactive and DT40 TDP1 CPT inactive.
`CCOC(=O)c1c(CSc2ccccc2)n(C)c2cc(Br)c(OC)c(O)c12` gave IL1B secr inh inactive, HT1080NT lethal inactive, HT1080 IDH1KD tx inactive, TDP1 cell noCPT inconclusive and DT40 TDP1 CPT inconclusive.
